The list shows a part of the results. Unmarked numbers belong to inactive results. Active and inactive are the calls of the source.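 Rule for the calls: active = inhibition reaching a set limit in any replicate at 20 µM, the limit being 80% of the first screen's; inactive = the rest.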
Biological target: DNA dC->dU-editing enzyme APOBEC-3G (Homo sapiens) (UniProt Q9HC16)
Assay: human A3G ssDNA deamination inhibition, hit confirmation – biochemical, fluorescence, single-stranded DNA substrate, single concentration (AID 493152)
Details: recombinant A3G ssDNA deaminase, UDG/FAM-TAMRA fluorescence; at 20 µM; stronger effect = higher value

Chain of DNA dC->dU-editing enzyme APOBEC-3G (Homo sapiens) (Q9HC16 whole entry, looked up): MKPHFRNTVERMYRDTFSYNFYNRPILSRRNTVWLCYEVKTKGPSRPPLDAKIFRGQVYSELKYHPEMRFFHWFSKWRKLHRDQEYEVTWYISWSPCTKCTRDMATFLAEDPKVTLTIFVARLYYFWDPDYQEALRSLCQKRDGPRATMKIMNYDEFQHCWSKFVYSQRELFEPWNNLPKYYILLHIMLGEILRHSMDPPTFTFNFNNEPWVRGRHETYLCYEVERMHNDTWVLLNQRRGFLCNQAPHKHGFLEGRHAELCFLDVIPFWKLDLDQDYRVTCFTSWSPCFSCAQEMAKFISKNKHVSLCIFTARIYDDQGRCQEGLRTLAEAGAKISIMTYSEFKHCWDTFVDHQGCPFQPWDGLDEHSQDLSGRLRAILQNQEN

SMILES | inhibition
CC(C)(C)c1nnc(NC(=O)C2c3ccccc3Oc3ccccc32)s1 | 31.2% (active)
S=c1[nH]nc(-c2ccncc2)n1/N=C/c1ccccc1Cl | 95.7% (active)
CC(=O)N1CC[n+]2c(-c3ccc([N+](=O)[O-])cc3)csc21 | 50.5% (active)
Cc1cc(-c2n[nH]c(=S)n2-c2ccc(C)c(C)c2)no1 | 74.9% (active)
Cc1n[nH]c(=S)n1/N=C/c1ccc(Br)o1 | 80.4% (active)
Cc1cc(C)c2c(-c3ccc(F)cc3)c(C#N)c(=O)n(C)c2n1 | -1.37%
O=C(Cn1cnc([N+](=O)[O-])n1)NCCc1ccccc1 | 11.3% (active)
S=c1[nH]ccn1-c1ccc(Cl)cc1 | 74% (active)
Cc1noc(C)c1CSc1nc2cc(S(=O)(=O)N3CCOCC3)ccc2o1 | 71.6% (active)
CCOc1cc(C(=S)N2CCOCC2)ccc1O | 65.3% (active)
CCn1c(CN2C(=O)CSc3ccccc32)n[nH]c1=S | 23.9%
Nc1ccccc1SC(C[N+](=O)[O-])c1ccccc1 (centres undefined) | 83.4% (active)
O=c1[nH]c2ccccc2n2c(-c3ccccc3)nnc12 | 26% (active)
COC(=O)c1cccc(-n2[nH]nnc2=S)c1 | -14.5%
COCc1c(N)c(C)nc(Cl)c1C#N | 84.5% (active)
S=c1[nH]nc(Nc2ccccc2)s1 | 68.3% (active)
CC1=C/C(=N\OS(=O)(=O)c2ccccc2)C=CC1=O | 63.8% (active)
COc1ccc(N2C(=O)CC(Sc3n[nH]c(-c4ccc(C)cc4)n3)C2=O)cc1 (centres undefined) | 46% (active)
CCC(CC)c1nnc(NC(=O)C2CCN(C(=O)c3ccco3)CC2)s1 | 24.5% (active)
Cc1ccc(S(=O)(=O)N(C)CC(=O)NCCc2c[nH]c3ccccc23)cc1 | 4.16%
COc1ccccc1-n1c(-c2cc(-c3ccco3)[nH]n2)n[nH]c1=S | 50.2% (active)
CCc1c(C)[nH]c(=S)c(C#N)c1C | 89.2% (active)
CCOc1ccc(NC(=O)c2ccc(NC(=O)COC(=O)c3ccc(NC(=O)CC#N)cc3)cc2)cc1 | 51.5% (active)
Cc1nc([N+](=O)[O-])nn1C12CC3CC(CC(Br)(C3)C1)C2 | 50.8% (active)

From PubChem BioAssay AID493152 (Sanford-Burnham Center for Chemical Genomics, 2011)
